Experimental findings from ChEMBL document CHEMBL4513216, “Probing the Open Global Health Chemical Diversity Library for Multistage-Active Starting Points for Next-Generation Antimalarials” (ACS Infect Dis, 2020) are described below.

The whole screen tested about 68,000 compounds, of which about 2,700 (4%) showed an effect of 50% or more. This is one part of a sample in which strong results are shown more often than they occur.

This test has as its system Plasmodium berghei. The test can be described thus: Screen against P. berghei liver stage (PbLuc), transformed with Luciferase, at 2uM. The test is classed as functional, HepG2. As to conditions: tested at 2 uM.
Turning to `CC[C@H](CO)NC(=O)c1coc(COc2ccccc2F)n1`, the INHIBITION amounted to -9.75%. The value for `Cc1cc(C(=O)N2CCCS2(=O)=O)c(C)o1` was -15.41%; that for `CCn1cc(CN2CCCN(C(=O)c3cccn3C)CC2)cn1` was 19.18%. The figure for `Cc1ncc(CNC2CC(=O)N(CCc3cccc(Cl)c3)C2)n1C` (configuration not stated) is -15.29%. For the compound `CC(=O)N1CCN(C(=O)CNc2cccc(OC(F)F)c2C)CC1`, the INHIBITION is 17.61%. The value for `OC(CN1CCN(Cc2cccnc2)CC1)c1cccs1` (configuration not stated) was -11.22%. As for `CCN(Cc1ncc(C(C)(C)C)o1)Cc1ccccc1C`, the INHIBITION is -47.18%. As for `COc1ccc(-c2noc(C3CC(C(C)C)=NO3)n2)cc1` (configuration not stated), the INHIBITION was determined as 7.37%. `Cc1noc(C)c1CN(C)CC(c1cccs1)N1CCOCC1` (configuration not stated): the INHIBITION came to 43.7%. The value for `COc1ccc(CN2CCN(C(=O)c3ccc(C)n3C)CC2)cc1` was -10.64%; that for `Cn1cnc2c1CCN(c1ccnc(-c3ccccc3)n1)C2` was 56.33%. The value for `CN(Cc1cnn(C)c1)C(=O)C(c1ccccc1)N1CCSCC1` (configuration not stated) was 0.21%. Regarding `Cc1cc(C)n(CC2CCCN2Cc2ncc(C(C)(C)C)o2)n1` (configuration not stated), the INHIBITION was -11.91%. The value for `COc1cccc(NC(=O)NCC(Cc2cnn(C)c2)C(N)=O)c1` (configuration not stated) was 55.25%; that for `Cc1[nH]c2c(C)ccc(C)c2c1CC(=O)NCCCNc1cccnc1` was -10.38%. For the compound `CCc1cc(CNC(=O)N(C2CC2)C(C)c2ccco2)on1` (configuration not stated), the INHIBITION was found to be -27.89%.

Take `O=C(c1ccc[nH]1)N1CCCC2(CCN(c3ccsc3)C2=O)C1` (configuration not stated): the INHIBITION turned out to be 26.92%. The value for `CCNc1ncc(C(=O)NCc2cccc(OC(F)(F)F)c2)cn1` was -15.83%; that for `c1ccc(-c2nnn3c2COC(CNCC2CCOCC2)C3)cc1` (configuration not stated) was 12.36%; that for `Cc1ncc2c(c1CNC(=O)C1(C)CC1)CCNC2` was 51.9%. As for `O=C(NCC1CC1)[C@H]1C[C@@H]2CCN(CCc3ccccc3)C[C@H]2O1`, the INHIBITION is on record as 25.4%.

Take `COC[C@]1(O)CCN(Cc2cnc(N3CCOCC3)nc2)CC1(C)C`: the INHIBITION was 52.31%. `COc1ccc(CNC(=O)N(Cc2ccc(F)cc2F)C2CC2)cn1`: the INHIBITION came out at -67.07%.

Consider `O=C(NCCn1ccnc1)N1CCN(c2nccs2)CC1`, for which the INHIBITION is -16.42%.

For the compound `Cc1[nH]ccc1C(=O)N(C)C1CC(=O)N(Cc2ccccc2)C1=O` (configuration not stated), the INHIBITION was 30.59%. The value for `O=C(NC1CC1)c1cc(C2CCCN(Cc3ccccn3)C2)no1` (configuration not stated) was -15.37%. `CCS(=O)(=O)NCc1nc(C)cc(N2CCCCC2)n1`: the INHIBITION is on record as 19.12%. The value for `Cc1nnc(CN(C)CCCOc2cccc(Cl)c2)o1` was -33.74%; that for `O=C(c1ccc(=O)[nH]n1)N1CCCC(O)(CN2CCC(F)(F)CC2)CC1` (configuration not stated) was 23.7%.

On to `CO[C@@H]1CCC[C@@H](NC(=O)C(C)(C)c2cccc(F)c2)[C@H]1O`, for which the INHIBITION is listed as -21.9%. Consider `CCN1CC(C(=O)N(C)Cc2ccon2)CC1=O` (configuration not stated), for which the INHIBITION was determined as -26.32%. For the compound `N#Cc1ccccc1N1CCCN(C(=O)NCc2cc[nH]n2)CC1`, the INHIBITION is given as -13.24%. Take `Fc1cccc(CN2CCOCC3(CCN(C4CCOCC4)C3)C2)c1` (configuration not stated): the INHIBITION came out at 30.29%.

As for `Cc1sc2nc(CCN)nc(N3CCS(=O)(=O)CC3)c2c1C`, the INHIBITION was 60.04%. The value for `CCc1nnc(CNC(=O)CCC2CCCN(C)C2)s1` (configuration not stated) was 52.47%. Take `Cc1noc(C(C)C)c1C(=O)NCCCN1CCCC1`: the INHIBITION is given as -75.02%. The value for `c1ccc(OCC2CC2)c(CNC2CCc3ncnn3C2)c1` (configuration not stated) was 54.2%; that for `O=C(CCc1ncc(-c2ccc(F)cc2)o1)NCCN1CCOCC1` was -45.79%; that for `Cc1noc(-c2ccc(N3CCC(C(=O)N4CCCC4)CC3)nc2)n1` was 51.96%. The figure for `N#Cc1cccc(C(=O)NC2CCc3c(ccc(=O)n3CC3CC3)C2)c1` (configuration not stated) is -7.45%; for `CN(C)S(=O)(=O)N1CCC[C@]2(C[C@@H](Oc3ccccn3)CO2)C1` it is 19.61%.

Regarding `Cc1nc(N2CCN(C)CC2)ncc1C(=O)N1CCCCCC1`, the INHIBITION came out at -15.75%. On to `O=C(c1ccc(O)nc1)N1CCc2ccc(O)cc2C1`, for which the INHIBITION was determined as 55.39%. In the case of `COCCOC1CCN(C(C(=O)O)c2c(Cl)cccc2OC)CC1` (configuration not stated), the INHIBITION stood at -17.86%. Take `NC(=O)C(Cc1ccccc1)NS(=O)(=O)Cc1ccccc1Cl` (configuration not stated): the INHIBITION was determined as -7.47%. Turning to `CS(=O)(=O)N[C@@H]1CN(Cc2ccccc2)C[C@@H]2CCCO[C@@H]21`, the INHIBITION is recorded as 14.39%.

As to `O=C(NCC1CC1)C1CN(C(=O)c2cccc(Cl)c2)CC12CCOCC2` (configuration not stated), the INHIBITION came to 71.99%. With `Cc1cccc(CN2CCn3cc(CNC(=O)CC4CC4)nc3C2)n1`, the INHIBITION is 17.24%. The value for `O=C1COC2(CCN(S(=O)(=O)C3CC3)CC2)CN1c1cccnc1` was 10.37%. The value for `Cc1nc(C)c(CC(=O)N2C[C@H]3CC[C@@H](C2)N(CC2CC2)C3)s1` was -38.36%; that for `CCCN1C[C@@H]2CC[C@H]1CN(Cc1cccc(-n3cccn3)c1)C2` was -15.64%. The value for `CN(Cc1cccnc1)C[C@@H]1OC[C@H]2CN(Cc3ccoc3)CC[C@H]21` was 55.7%.
